# In all, about 2,800 compounds went through this assay and fewer than 10 were called active. Not shown: some 7% with an inconclusive outcome. Only a sample is shown. Values without a mark were called inactive. The call rests on the fitted dose curve; in most records, active means well fitted inhibition curve with a large enough effect; inconclusive means small, poorly fitted or top-dose-only effect; inactive means no such curve, though single readings can be large or run the other way.
# Target: Metallo-beta-lactamase type 2 (Klebsiella pneumoniae) (UniProt C7C422)
# Assay: qHTS to identify inhibitors of the New Delhi Metallo-beta-lactamase (NDM): Nitrocefin screen against the machine-based learning selections. On activity, negative = inhibition: % of control where 0% means no effect.
# Details: NDM-1 enzyme, nitrocefin hydrolysis, absorbance 485 nm; series mostly up to 38.4 µM; activity, negative = inhibition: at the top concentration
# Source text: Assay Submitter (PI): James Inglese Ph.D., Patricia Dranchak Ph.D., Mahesh Aitha Ph.D. Assay Development and Screening Technology Laboratory (ADST) National Center for Advancing Translational Sciences (NCATS), Rockville, MD National Institute of Health (NIH), Bethesda, Maryland The metallo-beta-lactamases (MBL) are a main antibiotic resistance mechanism evolved by bacteria. There is an urgent clinical need for MBL inhibitors to mitigate this growing threat. To support a machine-based learning study, qHTS has been used to experimentally test inhibitors identified by prediction tools.
# PROTOCOL TABLE (as described by Inglese et al., 2007) SEQUENCE No. (e.g., 1, 2, 3, etc.); […] (e.g., enzyme, Incubation, Reagent, etc.); VALUE; DESCRIPTION Primary Screen 1; NDM-1; 4 uL of 3 nM enzyme [2 nM final] in 50 mM HEPES (pH 7.0), 1 uM […], 0.01% Tween20; Use BioRaptr to dispense into two sets of Aurora black, clear bottom high base 1536-well plates 2; Compounds; 23 nL; Use Pin Tool (Wako) to transfer DMSO control and library compounds in DMSO 3; Incubate; >30 min 4a; Reagent; 2 uL of 50 uM nitrocefin [16.7 uM final] to one set of assay plates 4b; Reagent; 2 uL of 150 uM meropenem [50 uM final] to second set of assay plates 5a; Incubate; 15 min 5b; Incubate; 30 min 6a; Detector; Absorbance at 485 nm (bandwidth = 5 nm, 25 flashes/well) on Tecan Infinity 6b; Detector; Absorbance at 300 nm (bandwidth = 5 nm, 25 flashes/well) on Tecan Infinity NOTES (numbers refer to sequence above) 1; Column 1 of each plate received assay buffer without enzyme and columns 2-48 received enzyme for a final assay concentration of 2 nM. 2; Control plate contained DMSO in columns 1, 2, 3, and 4. 3; Compound interaction with enzyme. 4; Nitrocefin and meropenem substrates were prepared in the same assay buffer as step 1 for a final assay concentration of 16.7 uM and 50 uM, respectively, and added to all wells across respective sets of assay plates. 5; Default reader settings were applied for absorbance read at 485 nm (nitrocefin) or 300 nm (meropenem), bandwidth = 5 nm, 25 flashes/well. References: Inglese J, Shamu CE, Guy RK. 2007. Reporting data from high-throughput screening of small-molecule libraries. Nat Chem Biol. doi:10.1038/nchembio0807-438 Yasgar A, Shinn P, Jadhav A, Auld D, Michael S, Zheng W, Austin CP, Inglese J, Simeonov A. 2008. Compound Management for Quantitative High-Throughput Screening. J Lab Autom 13:79 - 89. doi:10.1016/j.jala.2007.12.004
# Potency means the concentration at half of the fitted maximal effect.
# Sequence of Metallo-beta-lactamase type 2 (Klebsiella pneumoniae) (C7C422 whole entry, looked up): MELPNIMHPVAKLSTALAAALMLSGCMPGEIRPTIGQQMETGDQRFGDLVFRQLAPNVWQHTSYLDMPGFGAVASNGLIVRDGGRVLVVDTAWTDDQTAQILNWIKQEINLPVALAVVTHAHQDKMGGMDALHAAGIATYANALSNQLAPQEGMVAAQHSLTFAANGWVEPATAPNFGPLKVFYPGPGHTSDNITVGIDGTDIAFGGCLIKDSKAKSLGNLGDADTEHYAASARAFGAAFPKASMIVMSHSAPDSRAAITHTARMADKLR
SMILES,"activity, negative = inhibition",Potency
CN1C(=O)CC(C(=O)O)C12CCN(C(=O)CCc1cccnc1)CC2 (stereo not drawn),8.54%,
COCc1cc(C[C@@H]2CC[C@H](O)[C@@H](CNS(=O)(=O)c3ccccc3)O2)no1,-0.232% [at 57.5 µM],
COc1ncccc1C(=O)N1CCc2c(nc(-c3cccnc3)[nH]c2=O)C1,3.94%,
CC(C)Cc1cc(C(=O)N2C[C@H](C3CC3)[C@@H](N)C2)n(C)n1,-2.3%,
C[C@@]1(O)CCN(c2ncccc2C(=O)c2nccs2)C[C@@H]1O,-0.625%,
CCNC(=O)O[C@@H]1CO[C@H]2[C@@H]1OC[C@@H]2NC(=S)Nc1ccc(N(C)C)cc1,0.306% [at 57.5 µM],
COc1ccc(C(=O)N2CC[C@@H](CC(=O)O)[C@@H](CCN3CCN(c4ccccn4)CC3)C2)cc1,-10.6%,
CC(=O)N1CCN(C(=O)C[C@@H]2c3nc(NC(=O)C4CCCCC4)sc3C[C@@H]3[C@](C)(CO)[C@H](O)CC[C@]32C)CC1,1.19%,
CN1CC2(CCN(C(=O)c3ccccc3-c3nn[nH]n3)CC2)CC1C(=O)O (stereo not drawn),,6.69 µM (active)
Fc1ccc2nc([C@H]3CCN(C4CCC4)C3)[nH]c2c1,14% [at 76.7 µM],
Cc1cccc(N(CC(=O)N[C@H]2CC[C@H]2NC2CCCC2)S(C)(=O)=O)c1,-5.09%,
COC(=O)[C@H](NC(=O)[C@@H]1C[C@@H](NC(=O)c2ccncc2)CCN1S(=O)(=O)c1ccc(OC)cc1)C(C)C,-3.06%,
O=S(=O)(c1ccc(F)cc1)N1CCCC(Cc2noc(-c3cnccn3)n2)C1 (stereo not drawn),-2.02%,
Cc1cccc(C)c1-c1nc(C(=O)NCCc2ccc(Cl)cc2)n2ccccc12,2.12%,
Cc1cncc(C(=O)N2CC[C@@H](c3ccc4ccccc4c3)[C@H](O)C2)c1,-1.9%,
COC(=O)[C@@H](C)NC(=O)[C@H]1CN(C(=O)c2cccnc2)CCN1S(C)(=O)=O,0.882% [at 57.5 µM],
Cc1nnc(-c2cc(N3CCN(c4ccccn4)CC3)ccn2)n1C1CCCCC1,-1.57% [at 57.5 µM],
c1cncc(CNc2cc(-c3cnc4ccccc4n3)c3cc[nH]c3n2)c1,11.1%,
Oc1ccccc1CN1CCOC[C@H]1c1ncc(-c2cccc(Cl)c2)[nH]1,-3.86% [at 57.5 µM],
CC(C)C(=O)N[C@H]1[C@H](O)[C@H](O)C[C@@H]1c1cccnc1,2.09% [at 76.7 µM],
Cc1c(CN2C[C@@H](COc3ccccc3)[C@H](C(N)=O)C2)cnn1C,2.24%,
CNC(=O)[C@H]1C[C@H](Oc2cccnc2)CN1S(=O)(=O)c1ccc(OC)cc1,1.27%,
O=C1C(c2ccccc2)CC2(CCN(c3cnccn3)CC2)CN1C1CC1 (stereo not drawn),0.213%,
Cc1ccc(C(=O)N2CCN(c3nnc4cccc(C)n34)CC2)cc1F,-3.81%,

SMILES,"activity, negative = inhibition",Potency
Cc1noc(C)c1S(=O)(=O)N1CCCN(Cc2ccncc2)C(c2ccccc2)CC(=O)NCC1 (stereo not drawn),7.54%,
O=C(c1ccccc1)N1CCN2C(=O)N(Cc3ccccc3)C(=O)[C@H]2C1,-2.63% [at 57.5 µM],
COC(=O)[C@H]1CN(C(=O)c2cccnc2)CCN1C(=O)C1CCCCC1,2.03% [at 57.5 µM],
OC(c1ccccc1)c1nc(Nc2ccc(C(F)(F)F)cc2)n[nH]1 (stereo not drawn),7.39% [at 57.5 µM],
CC(C)(C)c1nnc([C@H]2CCN(Cc3ccco3)C2)o1,2.73% [at 76.7 µM],
COc1ccc(-c2cnc3[nH]cc(CC(=O)Nc4ccncc4)c3c2)cc1,42.4% [at 57.5 µM],
COc1cc(CNC(=O)CCC2CCN(S(=O)(=O)c3ccccc3)CC2)cc(OC)c1,-10.9%,
CNC(=O)C1(N2CCC[C@H]2C(=O)N2CCCC2)COC1,11.1% [at 76.7 µM],
COc1cc(=O)n2c(c1C(=O)NC1CCCCCC1)CCCC2,0.186%,
COc1ccc(CN2CCOc3ccc(C(=O)NCc4ccc(C)cc4)cc3C2)c(OC)c1,-0.698%,
COc1ccc(OC)c(CNC(=O)CC2CCOCC2)c1,-2.81%,
C[C@@H](c1ccccc1)N1C(=O)[C@@H]2CN(C(=O)c3ccc(N(C)C)cc3)CCN2C1=O,2.81% [at 57.5 µM],
COc1cccc(Nc2cc3c(cn2)CN(Cc2cccnc2)CCN3)c1,6.77% [at 57.5 µM],
O=C(c1ccoc1)N1CCCn2cc(-c3ccccc3)nc21,3.3%,
O=C(Cc1c[nH]c2ncc(-c3ccccc3F)cc12)NCc1cccnc1,1.05% [at 57.5 µM],
O=C(CCCc1ccccc1)N[C@@H]1CN(c2ccncn2)C[C@H]1CO,-4.2%,
CCN(CC)Cc1nc(C2(O)CCN(C)CC2)cs1,-1.47% [at 76.7 µM],
COc1cccc(N2C(=O)N[C@@H]3CCN(S(=O)(=O)c4ccccc4)[C@@H]3C2=O)c1,0.447% [at 57.5 µM],
Cn1ccc2c(C(=O)N[C@H](c3cccs3)C3CC(O)C3)cccc21 (stereo partly drawn),-3.78%,
COC(=O)c1ccccc1NC(=O)Cn1cccc1-c1nc(-c2ccccc2)no1,11.4%,
CCC1=C(C(=O)OC)C(c2ccccc2OC)N2C(CC(=O)N3CC(C)OC(C)C3)=CSC2=N1 (stereo not drawn),-17.2%,
Cc1ccc(NC(=O)N[C@@H]2C=C(C(=O)N[C@H](CC(C)C)C(N)=O)C[C@@H](O)[C@@H]2O)cc1,2.2% [at 57.5 µM],
CS(=O)(=O)N[C@H]1C[C@H]2C(=O)Nc3ccc(-c4ccc5c(c4)OCO5)cc3C(=O)N2C1,8.55% [at 57.5 µM],
O=C(c1ccc(Cn2cnnn2)cc1)N1CCC2(CC1)[C@H](O)C[C@@H]2OCCO,-2.43%,
